Compounds with a hit are over-represented: about 4% of the library has one in this group of screens.
PAX8 inh HTS – lowers PAX8-driven luciferase in RMG-I cells; 1.2% of 360,000 active; RMG-I TPO-luciferase reporter, SteadyGlo, 24 h; inhibition, % at 12.6 µM;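 active = mean replicate inhibition at least 60% with every replicate also reaching 60%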;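 also: luciferase light reporting Pax8 driven TPO promoter activity; plate controls were median of neutral control wells for no effect and mitoxantrone controls for full effect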
CSC inhib – cancer stem cell inhibition; 1.1% of 300,000 active; AID 2717; inhibition, % at 7.5 µM; cancer stem cell-like cells viability, luminescence; in the data active = inhibition above about 75%; tested in HMLE shEcad cells
Gli-Sufu antag – Gli-Sufu pathway antagonism; 0.74% of 340,000 active; AID 588413; Sufu-KO-LIGHT fibroblasts, Gli luciferase reporter luminescence; inhibition, % at 5 µM;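 active = inhibition above about 55%, limit read from the data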;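 also: 0% = DMSO-treated cells and 100% = wells with medium but no cells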
Beta cell apopt – beta cell apoptosis inhibition; 0.8% of 300,000 active; protection from apoptosis, % (no concentration beside the values); INS-1E cytokine-induced death, ATP luminescence, 48 h; percent of positive-control rescue, neutral wells zero;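 active = Every replicate reaches about 75%, or at least half do and their mean reaches it too, limit read from the data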;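 also: 0% = cytokine-treated negative control wells and 100% = positive control rescue; higher means more ATP so stronger rescue from cytokine killing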
Mdm2 MdmX PPI – human Mdm2/MdmX binding inhibition; O15151+Q00987; SaOS-2 split-luciferase Mdm2/MdmX complementation, luminescence; inhibition, % at 8 µM; 3% of 330,000 active; AID 485346;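 active = inhibition of at least 50% at 8 µM in the primary screen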
Shn3 3UTR inh – Schnurri-3 reporter inhibition in Clone20 osteoblasts | Clone20 osteoblast Shn3 3'UTR firefly luciferase, 24 h | inhibition, % at 12.5 µM | 0.52% of 360,000 active | AID 588674;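 active = mean inhibition of at least 75% with every replicate also reaching 75%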;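 also: 0% = median of neutral control wells and 100% = pilot-screen positive control compound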
Numbers without * were called inactive; ? = inconclusive; . = no result given; ! = a repeat was not active.

SMILES	PAX8 inh HTS	CSC inhib	Gli-Sufu antag	Beta cell apopt	Mdm2 MdmX PPI	Shn3 3UTR inh
CCCn1c(=O)c(C(=O)NNS(=O)(=O)c2ccc(Cl)cc2)c(O)c2ccccc21	-13	86*	1	-4	23	10
CCOc1ccc(CNc2ccc(N3CCCC3)cc2)cc1	.	4	7	109*	-12	63
COc1cc(-c2nc3ccc4ccccc4c3c3c2CCC3)ccc1O	4	78*	-15	2	4	4
CN1[C@@H]2c3ccc(-c4ccccc4)c(=O)n3C[C@@H]2[C@@H](CO)[C@@H]1C(=O)N1CCc2ccccc2C1	68*	.	.	.	.	.
NC(CCc1ccccc1)c1csc(NC(=O)Nc2ccccc2Oc2ccccc2)n1 (stereo not given)	16	.	.	.	.	96*
C[C@@H]1CCCCO[C@H](CN(C)S(=O)(=O)c2ccccc2)[C@H](C)CN([C@@H](C)CO)C(=O)c2cc(NS(=O)(=O)c3ccc(Cl)cc3)ccc2O1	81*	.	.	.	.	.
Cc1noc(C)c1S(=O)(=O)Nc1ccc2c(c1)C(=O)N([C@@H](C)CO)C[C@@H](C)[C@@H](CN(C)C(=O)Nc1ccc(C(F)(F)F)cc1)OCCCC[C@H](C)O2	39	.	.	.	.	.
O=S(=O)(c1cccs1)N1CCCCN2[C@@H](CO)[C@H](c3ccc(Br)cc3)[C@@H]2C1	6	.	.	.	.	.
O=C(Nc1nc(-c2ccccn2)cs1)c1ccc2c(c1)OCCO2	-129	26	-80	5	-32	-15
CCc1ccc(C(=O)NNc2ccc(Cl)cc2)cc1	-17	99*	.	29	1	38
CCc1cc(-c2[nH]ncc2-c2ccc(OC)cc2)c(O)cc1O	13	53	4	-12	37	1
C[C@@H](O)C#Cc1ccc([C@@H]2[C@@H](CO)N3CCCCN(CC4CCOCC4)C[C@@H]23)cc1	5	.	.	.	.	.
Cc1csc(N(C(=O)c2cccc(S(=O)(=O)N3CCCC3)c2)c2ccccc2)n1	.	-7	-3	8	19	26
Oc1ccccc1/C=N/Nc1nc2ccccc2o1	-10	?	7	98*	-36	66
COc1ccc(S(=O)(=O)N(C)C[C@@H]2OCCCC[C@@H](C)Oc3ccc(NS(=O)(=O)c4ccc(Cl)cc4)cc3C(=O)N([C@@H](C)CO)C[C@H]2C)cc1	66*	.	.	.	.	.
COc1ccc(-n2nc([N+](=O)[O-])c(=NCCc3ccccc3)n2O)cc1	94*	16	-21	12	-40	2
O=C(CN1CCOCC1)N1CC[C@H]2[C@H](CO)Nc3ccc(Br)cc3[C@H]21	9	.	.	.	.	.
COc1cccc(C#Cc2ccc([C@@H]3[C@@H](C#N)N(C(=O)C4CCC4)[C@@H]3CO)cc2)c1	9	.	.	.	.	.
Clc1cccc(-c2nc3nc4ccccc4nc3n2Cc2ccccc2)c1	85*	17	8	8	18	23
CCOc1cc2c(c3c1C(c1ccccc1)N(S(=O)(=O)c1ccc(C)cc1)C3)C(=O)C=CC2=O (stereo not given)	5	.	.	.	.	99*
COc1ccc(NC(=O)N2CCCCN3[C@@H](CO)[C@@H](c4ccc(C#Cc5ccccc5)cc4)[C@@H]3C2)cc1	111*	.	.	.	.	.
CO[C@@H]1CN(C)C(=O)c2cc(NC(=O)c3ccc(-c4ccccc4)cc3)ccc2OC[C@H](C)NC[C@H]1C	84*	.	.	.	.	.
CCOc1ccc2c3c(c(=O)oc2c1OCC)CCCC3	.	-3	0	.	23	-16
COc1ccc(C[C@@H]2CCn3cc(nn3)COC[C@@H](C(C)C)NC2=O)cc1	-30	.	.	.	.	.
C[C@@H]1CCCCO[C@@H](CN(C)S(=O)(=O)c2ccc(F)cc2)[C@H](C)CN([C@H](C)CO)C(=O)c2cc(NC(=O)Nc3ccc(C(F)(F)F)cc3)ccc2O1	73*	.	.	.	.	.
SMILES	PAX8 inh HTS	CSC inhib	Gli-Sufu antag	Beta cell apopt	Mdm2 MdmX PPI	Shn3 3UTR inh
COc1ccc(-c2ccc(CN3C(C(C)C)C(=O)N(Cc4cn(CCC5OCCO5)nn4)CCS3(=O)=O)cc2)cc1OC (stereo not given)	-14	.	.	.	.	-19
CO[C@@H](C(=O)N(C)C[C@@H]1OCc2ccccc2-c2c(n(C)c3ccccc23)C(=O)N([C@H](C)CO)C[C@@H]1C)c1ccccc1	-21	.	.	.	.	.
COc1cc(/C=C2/SC(=S)N(Cc3ccccc3)C2=O)cc(Cl)c1O	-23	117*	18	38	.	6
O=C(c1ccccc1)N1C[C@H]2[C@@H](c3ccccc31)[C@H](CO)N2S(=O)(=O)c1ccccc1	4	.	.	.	.	.
CO[C@@H]1CN(C)C(=O)c2ccc(NC(=O)c3ccc(-c4ccccc4)cc3)cc2OC[C@@H](C)NC[C@H]1C	68*	.	.	.	.	.
C=CC[C@@H](CC(=O)N(CCO)Cc1ccccc1)C(=O)N[C@@H](COC(=O)[C@@H](CC=C)CC(=O)OC(C)(C)C)Cc1c[nH]c2ccccc12	63*	6	2	-4	43	1
COc1cccc(NC(=O)N2C[C@H](O)COC[C@@H]3O[C@H](CC(=O)NC4CCCC4)CC[C@H]32)c1	6	.	.	.	.	.
CC(C)C[C@H](NC(=O)c1nc[nH]c1C(=O)N[C@@H](CCCCNC(=O)OC(C)(C)C)C(=O)OC(C)(C)C)C(=O)OCc1ccccc1	82*	28	-9	13	38	42
O=C(c1cnn2c1NC(c1ccc(Br)cc1)CC2C(F)(F)F)N1CCN2CCCC2C1 (stereo not given)	.	80*	-29	6	15	24
CCC(=O)N1[C@H](CO)[C@H](c2ccccc2-c2cccc(C)c2)[C@@H]1C#N	-2	.	.	.	.	.
CN(C[C@H]1[C@@H](c2ccccc2)[C@@H](CO)N1C(=O)C1CC1)C(=O)c1ccccn1	-5	.	.	.	.	.
CCn1c(C)nc2cc(C(=O)OC(C(F)(F)C(F)F)C(F)(F)C(F)F)ccc21	.	37	-14	104*	-12	-14
COc1ccc2c3c(n(C)c2c1)[C@H](CO)N(C(=O)NC(C)C)CC31CCN(CC2CCCC2)CC1	-9	.	.	.	.	.
CNC[C@@H]1Oc2ccc(NS(=O)(=O)c3ccc(Cl)cc3)cc2C(=O)N([C@@H](C)CO)C[C@H]1C	-3	.	.	.	.	.
CO[C@@H]1CN(C)C(=O)c2cc(NC(=O)C3CC3)ccc2OC[C@H](C)N(Cc2cccc(F)c2)C[C@H]1C	-2	.	.	.	.	.
O=C(Cc1c(Cl)cccc1Cl)Nc1ccncc1	-35	.	-7	0	23	0
CO[C@H]1CN(C)C(=O)c2ccc(NS(C)(=O)=O)cc2OC[C@@H](C)N(CCC(F)(F)F)C[C@@H]1C	10	.	.	.	.	.
O=C(COc1ccc(-n2cnnn2)cc1)Nc1ccc(F)c(Cl)c1	.	7	-15	-5	1	26
COc1cc(/C=C2/NC(=O)N(Cc3ccccc3F)C2=O)ccc1Oc1ccc([N+](=O)[O-])cn1	5	-6	12	3	14	15
COc1cc(/C=C(/C(=O)c2cccs2)c2nc3ccccc3[nH]2)ccc1O	.	61	8	83*	49	-89
CC(C)Cn1c(SCC(=O)N2CCc3ccccc3C2)nc2cc(Cl)ccc2c1=O	20	32	8	115*	25	79
O=C(Cn1cc(C(F)(F)F)cc(Cl)c1=O)NCCc1ccccc1	9	-6	10	-1	16	96*
